This is part of a sample that, as a whole, favours compounds with a hit. Of some 83,000 tested, about 20% had one in any assay.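 Values shown are percent growth following 48 h exposure of cells in 96-well plates to a single concentration of compound; below 10 was considered active.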 The source made the active and inactive calls.

The assay relates to NCI-H23 lung. The experiment in a line: NCI-60 one-dose screen, 48 h (100 = growth as untreated, 0 = no growth, -100 = all killed). Particulars: 10 µM unless noted.
In the case of `Cc1ccc(S(=O)(=O)Nc2sccc2-c2nc(-c3ccccc3)no2)cc1`, the growth is 87.5% (inactive).
In the case of `CCNCCNc1cc(-c2ccc(C(F)(F)F)cc2)c(C#N)c2nc3cc(Cl)c(Cl)cc3n12` it was -76.6% (active).
The same measure for `COc1ccc(/C=C(\C#N)n2nnc3ccccc32)cc1`: 15.1% (inactive); for `CC(C)n1nc(C#Cc2cccc3cc(-c4cccc(C(F)(F)F)c4)ncc23)c2c(N)ncnc21`: 78.6% (inactive).
The same measure for `COC(=O)CNC(=O)C(=O)c1c(O)c(O)c(C(C)C)c2cc(C)c(-c3c(C)cc4c(C(C)C)c(O)c(O)c(C(=O)C(=O)NCC(=O)OC)c4c3O)c(O)c12`: 17.8% (inactive).
Regarding `NC(=O)c1c(NC(=O)c2ccc(C(F)(F)F)cc2Cl)sc2c1CCC(=O)C2`, the growth is -7.98% (active).
The same measure for `C[C@@H](C[C@H](CCOCc1cccnc1)c1ccccc1)c1cc2ccccc2o1`: 90.7% (inactive); for `CCn1c(Sc2nnc(Nc3ccccc3)s2)nc2c1c(=O)n(C)c(=O)n2C`: 88.2% (inactive).
In the case of `Cc1cc(Cl)nc(N(CCCNc2ccnc3cc(Cl)ccc23)Cc2ccccn2)n1` it was 33.6% (inactive); in that of `OC(CBr)c1ccnc2ccccc12` (configuration not stated), 96.8% (inactive); in that of `COc1cc(C2C=C(c3cccc(NC(C)=O)c3)Nc3ncnn32)cc(OC)c1OC` (configuration not stated), 29.8% (inactive).
In the case of `CCCCOC(=O)c1ccc(NC(=O)C(C)N2CCOCC2)cc1` (configuration not stated) it was 98.5% (inactive).

The values are drawn from PubChem BioAssay (NCI).
